Activity calls are given as the source filed them.
How the values were obtained:
[1] = optical density shifts of acrAB sulA E. coli – strain DRC41, OD650, 48 h, E. coli filamentation inducer project, primary screen (AID 1152); conditions: higher = more signal, called active from +8 up or from −8 down;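 further: E. coli MC1000 strain DRC41 lacking acrAB efflux pump and sulA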
[2] = probe aLefty1 binding on compound microarray – biochemical, small-molecule microarray, 635/667 nm fluorescence, primary screen (AID 1153); conditions: higher = more signal;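 further: score merges spot fluorescence with signal-to-noise ratio from the scanned slide images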
[3] = plasmodial surface anion channel blockers, osmotic lysis – cell-based, P. falciparum Indochina, OD700, 1 h, primary screen (AID 1154); conditions: P. falciparum Indochina infected RBC osmotic lysis, higher = more signal, called active from +8 up or from −8 down
[4] = plasmodial surface anion channel blockers, osmotic lysis – cell-based, P. falciparum Indochina, OD700, 2 h, primary screen (AID 1155);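 further: lysis reports solute entry through the parasite surface anion channel PSAC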; conditions: P. falciparum Indochina infected erythrocytes, higher = more signal, called active from +8 up or from −8 down
[5] = changes in parasitized red cell lysis, either direction – P. falciparum Indochina, OD700, 3 h, PSAC antagonist project, primary screen (AID 1156); conditions: P. falciparum-infected erythrocytes, osmotic lysis, higher = more signal, called active from +8 up or from −8 down
[6] = plasmodial surface anion channel blockers, osmotic lysis – cell-based, P. falciparum Indochina, OD700, 18 h, primary screen (AID 1157); conditions: P. falciparum Indochina infected erythrocytes, osmotic lysis OD700, 18 h; higher = more signal, called active from +8 up or from −8 down
[7] = S6 kinase pathway phospho-S6 level changes – cell-based, A549, cytoblot, luminescence, serum-stimulated, primary screen (AID 1158); conditions: 5 h, higher = more signal;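 further: serum-stimulated A549 lung adenocarcinoma cells; signal is phosphorylated S6 detected by cytoblot immunostaining with HRP secondary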
[8] = target: NADPH oxidase 2 (Homo sapiens) (UniProt P04839); assay: compounds shifting NOX2 Amplex Red fluorescence – cell-based, HEK293-NOX2, PMA-stimulated, NOX inhibitor project, primary screen (AID 1159); conditions: 45 min, higher = more signal, called active from +8 up or from −8 down; further: test concentration not given here
NADPH oxidase 2 (Homo sapiens), sequence (P04839 whole entry, looked up): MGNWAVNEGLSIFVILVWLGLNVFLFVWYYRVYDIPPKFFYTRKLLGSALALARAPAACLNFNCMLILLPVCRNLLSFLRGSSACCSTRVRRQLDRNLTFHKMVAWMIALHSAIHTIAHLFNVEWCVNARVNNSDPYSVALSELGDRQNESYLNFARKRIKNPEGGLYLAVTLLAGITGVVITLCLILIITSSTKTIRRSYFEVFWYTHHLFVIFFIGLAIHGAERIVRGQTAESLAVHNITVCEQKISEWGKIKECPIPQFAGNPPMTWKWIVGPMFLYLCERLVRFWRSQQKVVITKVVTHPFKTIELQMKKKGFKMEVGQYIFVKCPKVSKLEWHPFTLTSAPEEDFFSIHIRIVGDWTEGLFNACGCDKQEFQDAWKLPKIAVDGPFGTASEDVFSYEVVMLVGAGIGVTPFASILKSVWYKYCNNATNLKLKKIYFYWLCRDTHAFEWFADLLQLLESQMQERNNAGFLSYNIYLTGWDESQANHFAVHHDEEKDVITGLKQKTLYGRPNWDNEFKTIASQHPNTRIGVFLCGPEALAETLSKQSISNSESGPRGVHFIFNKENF

[9] = target: NADPH oxidase 4 (Homo sapiens) (UniProt Q9NPH5); assay: compounds shifting NOX4 Amplex Red fluorescence – cell-based, HEK293-NOX4, tetracycline-induced, NOX inhibitor project, primary screen (AID 1160); conditions: HEK293-NOX4, Amplex Red H2O2 fluorescence, 45 min; higher = more signal, called active from +8 up or from −8 down
NADPH oxidase 4 (Homo sapiens), sequence (Q9NPH5 whole entry, looked up): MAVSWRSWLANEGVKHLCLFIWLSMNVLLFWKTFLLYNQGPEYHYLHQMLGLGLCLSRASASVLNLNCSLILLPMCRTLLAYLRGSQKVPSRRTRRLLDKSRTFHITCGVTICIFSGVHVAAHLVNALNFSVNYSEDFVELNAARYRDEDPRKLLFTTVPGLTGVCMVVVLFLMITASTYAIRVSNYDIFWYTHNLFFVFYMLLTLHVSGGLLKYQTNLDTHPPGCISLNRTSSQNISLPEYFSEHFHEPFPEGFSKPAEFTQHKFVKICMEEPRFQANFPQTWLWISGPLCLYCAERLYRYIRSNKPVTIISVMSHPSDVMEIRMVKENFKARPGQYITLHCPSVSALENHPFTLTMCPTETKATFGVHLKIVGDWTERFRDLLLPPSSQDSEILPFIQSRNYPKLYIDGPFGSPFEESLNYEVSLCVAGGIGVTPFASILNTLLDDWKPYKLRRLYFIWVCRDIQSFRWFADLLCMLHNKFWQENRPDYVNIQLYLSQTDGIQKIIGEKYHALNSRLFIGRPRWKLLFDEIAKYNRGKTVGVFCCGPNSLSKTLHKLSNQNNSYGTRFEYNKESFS

[10] = target: NADPH oxidase 5 (Homo sapiens) (UniProt Q96PH1); assay: compounds shifting NOX5 Amplex Red fluorescence – cell-based, HEK293-NOX5, NOX inhibitor project, primary screen (AID 1161); conditions: HEK293-NOX5, ionomycin, 45 min, higher = more signal
NADPH oxidase 5 (Homo sapiens), sequence (Q96PH1 whole entry, looked up): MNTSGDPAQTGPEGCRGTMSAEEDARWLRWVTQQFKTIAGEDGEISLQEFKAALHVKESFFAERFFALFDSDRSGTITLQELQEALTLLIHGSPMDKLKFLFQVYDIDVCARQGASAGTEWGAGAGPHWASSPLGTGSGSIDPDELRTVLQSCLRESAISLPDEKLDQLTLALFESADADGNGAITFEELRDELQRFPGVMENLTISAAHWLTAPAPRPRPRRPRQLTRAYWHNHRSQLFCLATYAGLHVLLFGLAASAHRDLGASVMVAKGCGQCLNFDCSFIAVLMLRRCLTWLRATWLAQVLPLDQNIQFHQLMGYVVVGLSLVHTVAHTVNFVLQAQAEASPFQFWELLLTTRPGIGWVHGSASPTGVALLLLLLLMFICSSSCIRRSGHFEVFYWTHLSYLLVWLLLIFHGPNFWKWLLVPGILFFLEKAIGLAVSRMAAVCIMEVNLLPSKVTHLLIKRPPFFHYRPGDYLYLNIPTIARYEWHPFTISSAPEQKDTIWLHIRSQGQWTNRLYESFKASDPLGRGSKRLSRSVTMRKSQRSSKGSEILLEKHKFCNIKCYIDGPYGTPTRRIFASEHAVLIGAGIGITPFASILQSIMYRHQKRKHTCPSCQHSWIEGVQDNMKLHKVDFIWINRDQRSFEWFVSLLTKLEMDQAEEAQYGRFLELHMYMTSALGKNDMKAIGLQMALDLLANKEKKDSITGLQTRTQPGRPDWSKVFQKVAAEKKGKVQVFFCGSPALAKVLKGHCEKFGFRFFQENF

[11] = compound effects on lung adenocarcinoma cell viability – A549, calcein-AM fluorescence, 48 h, basal, profiling panel (AID 1162); conditions: higher = more signal; further: test concentration not given here
[12] = compound effects on differentiated 3T3-L1 adipocyte viability – cell-based, 3T3-L1 adipocytes, calcein-AM fluorescence, 48 h, basal, profiling panel (AID 1163); conditions: 3T3-L1 adipocytes viability, higher = more signal; further: test concentration not given here
[13] = compound effects on hepatocellular carcinoma cell viability – HepG2, calcein-AM fluorescence, 48 h, basal, profiling panel (AID 1164); conditions: higher = more signal; further: test concentration not given here
[14] = compound effects on multiple myeloma cell viability – MM1S, calcein-AM fluorescence, 48 h, basal, profiling panel (AID 1165); conditions: higher = more signal; further: test concentration not given here
[15] = calcein-AM signal in unstimulated myeloma cells – cell-based, calcein-AM fluorescence, 48 h, PK04 Diversity Set, profiling panel (AID 1166); conditions: RPMI8226 myeloma viability, higher = more signal;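 further: cells grown under basal conditions without added stimulus; test concentration not given here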
[16] = JC-1 mitochondrial signal, unstimulated HepG2 cells – cell-based, JC-1 fluorescence, 24 h, 100 nL compound, profiling panel (AID 1167); conditions: HepG2 mitochondrial potential, higher = more signal; further: test concentration not given here
[17] = JC-1 mitochondrial signal, unstimulated adipocytes – cell-based, JC-1 fluorescence, 3T3-L1 adipocytes, 24 h, 100 nL compound, profiling panel (AID 1168); conditions: JC-1 mitochondrial fluorescence, higher = more signal, called active from +8 up or from −8 down; further: test concentration not given here
[18] = JC-1 mitochondrial signal, unstimulated myeloma cells – cell-based, JC-1 fluorescence, RPMI8226, 24 h, 100 nL compound, profiling panel (AID 1169); conditions: JC-1 mitochondrial potential fluorescence, higher = more signal; further: test concentration not given here
[19] = JC-1 mitochondrial signal, unstimulated MM1S myeloma – cell-based, JC-1 fluorescence, 24 h, 100 nL compound, profiling panel (AID 1170); conditions: MM1S mitochondrial potential, higher = more signal; further: test concentration not given here
[20] = resazurin metabolic signal in A549 cells – cell-based, resazurin fluorescence, 24 h, PK04 Diversity Set, profiling panel (AID 1171); conditions: A549 viability, higher = more signal, called active from +8 up or from −8 down; further: test concentration not given here

Compound | z-score [1] | composite z-score [2] | z-score [3] | z-score [4] | z-score [5] | z-score [6] | z-score [7] | z-score [8] | z-score [9] | z-score [10] | z-score [11] | z-score [12] | z-score [13] | z-score [14] | z-score [15] | z-score [16] | z-score [17] | z-score [18] | z-score [19] | z-score [20]
Cc1ccc(S(=O)(=O)N[C@@H]2COC(=O)[C@H](C)COC(=O)CC=C[C@H]2C)cc1 | -0.786 (inactive) | -0.0493 | 0.345 (inactive) | 0.408 (inactive) | 0.563 (inactive) | -0.0893 (inactive) | -0.648 | -0.108 (inactive) | 0.174 (inactive) | 0.343 | 0.449 | 0.518 | 0.53 | 0.228 | 0.274 | 0.539 | -0.0933 (inactive) | 1.06 | 0.34 | 0.317 (inactive)
COc1cccc([C@@H]2Oc3ccc(Br)cc3C(=O)[C@H]2O)c1 | 0.91 (inactive) | -0.0464 | 20 (active) | 3.35 (inactive) | -0.0836 (inactive) | 0.592 (inactive) | -0.256 | 0.658 (inactive) | -1.89 (inactive) | -0.879 | 1.31 | -0.397 | -1.24 | -3.44 | -1.73 | -3.15 | -0.584 (inactive) | -0.0726 | -1.31 | -0.269 (inactive)
O=C1[C@H]2[C@H]3[C@H](O)[C@H](O)CC(=NOCc4ccccc4)[C@@H]3CC[C@H]2C(=O)N1C1CCCCC1 | -0.501 (inactive) | 0.056 | 2.79 (inactive) | 0.322 (inactive) | 0.28 (inactive) | 0.352 (inactive) | -0.206 | 1.56 (inactive) | 0.568 (inactive) | -0.818 | -0.128 | -1.08 | -0.622 | -0.615 | 0.0958 | -1.19 | -0.652 (inactive) | 0.886 | -0.101 | 0.36 (inactive)
COCCCNC(=O)[C@@]1(C)c2ccccc2C(=O)N(Cc2ccc(OC(F)(F)F)cc2)[C@H]1c1ccc(CO)cc1 | 0.906 (inactive) | -0.191 | 2.23 (inactive) | 0.123 (inactive) | 1.06 (inactive) | -0.0648 (inactive) | -0.459 | -0.599 (inactive) | 1.18 (inactive) | 0.247 | 0.144 | -0.471 | 1.22 | -0.0013 | 0.125 | 2.4 | 0.582 (inactive) | -0.68 | -1.06 | -0.903 (inactive)
COC(=O)[C@@]1(Cc2ccccc2)[C@H]2c3cc(C(=O)N4CCCC4)n(Cc4ccccn4)c3C[C@H]2CN1C(=O)c1ccccc1 | -1.04 (inactive) | 1.27 | 2.24 (inactive) | 0.278 (inactive) | 2.27 (inactive) | 1.03 (inactive) | 0.741 | 0.401 (inactive) | -1.83 (inactive) | -3.72 | -0.935 | 1.91 | -0.924 | -0.0789 | -1.72 | 1.06 | 0.339 (inactive) | -0.16 | 0.333 | -1.53 (inactive)
CCc1cc2c(nc1CC)CCN(CCC(C)=NOC[C@@H](O)[C@H]1O[C@@H]3OC(C)(C)O[C@@H]3[C@H]1O)C2 | -1.12 (inactive) | -0.179 | 0.202 (inactive) | -0.336 (inactive) | 0.0286 (inactive) | 0.0977 (inactive) | -0.512 | 0.336 (inactive) | 0.494 (inactive) | 2.57 | 0.719 | 0.879 | 1.09 | -1.1 | -0.531 | 0.244 | -1.1 (inactive) | 0.527 | -0.162 | -0.0919 (inactive)
O=C1C[C@@H](O)[C@@H](O)[C@@H]2[C@@H]3C(=O)N(C4CCCCC4)C(=O)[C@@H]3CC[C@H]12 | -0.246 (inactive) | -0.103 | 1.27 (inactive) | 0.775 (inactive) | -0.059 (inactive) | 0.423 (inactive) | 0.403 | -1.6 (inactive) | 0.386 (inactive) | -0.883 | 0.18 | 0.0589 | 0.0702 | -0.148 | -0.189 | -0.401 | -0.364 (inactive) | 0.0892 | -0.354 | 0.386 (inactive)
CC(CCN1CCc2nc(-c3ccccc3)c(-c3ccccc3)cc2C1)=NO[C@H](C)c1cn([C@@H]2COC[C@H]2O)nn1 | 0.548 (inactive) | 0.0026 | 4.09 (inactive) | 0.722 (inactive) | 1.56 (inactive) | 0.391 (inactive) | 0.387 | -2.96 (inactive) | 0.289 (inactive) | -0.331 | 1.9 | 0.183 | 1.2 | 0.259 | -0.283 | 1.34 | -0.673 (inactive) | -0.291 | -0.381 | -0.579 (inactive)
Cn1c(=O)n2n(c1=O)[C@H]1[C@H](O)[C@@H]3O[C@@H]3C(=NOC[C@@H](O)COCc3ccco3)[C@H]1CC2 | 0.301 (inactive) | 0.946 | 0.697 (inactive) | -0.507 (inactive) | 0.671 (inactive) | 0.08 (inactive) | 0.0625 | -1.04 (inactive) | 0.733 (inactive) | 0.59 | 0.981 | 0.323 | 1.41 | 0.287 | 0.588 | 1.41 | -0.439 (inactive) | -0.402 | -0.397 | -0.195 (inactive)
COCCOC(=O)N1C(=O)[C@@]2(c3cc(C#Cc4ccc(OC)cc4)ccc31)[C@H](C(=O)N1CCN(c3ncccn3)CC1)[C@H]1C(=O)O[C@H](c3ccccc3)[C@H](c3ccccc3)N1[C@@H]2c1ccc(OCCO)cc1 | -0.541 (inactive) | 0.327 | 10.1 (active) | 2.52 (inactive) | 0.493 (inactive) | 1.04 (inactive) | -0.21 | 1.51 (inactive) | 0.337 (inactive) | -0.0992 | -0.758 | 0.717 | 0.0264 | -1.01 | 0.581 | 0.331 | 3.91 (inactive) | -0.453 | -0.885 | -0.212 (inactive)

Reference: PubChem BioAssay
